Experimental data reported in PubChem BioAssay (NCI).
About 79,000 compounds went through this panel and 15% of them were active in at least one assay; those are over-represented in the sample as a whole. Unmarked numbers belong to inactive results. The source made the active and inactive calls. Cut-off read from the data, not from the text of the source: active = growth inhibition above about 70%; inactive = the rest.

Experiments:
[1] = NCI Yeast Anticancer Drug Screen. Data for the rad50 strain (AID 155);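 note: 0% = growth of vehicle-only cultures of the same strain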; settings: S. cerevisiae rad50 strain growth inhibition; at 50.0 µM; stronger effect = higher value
Summary of the method: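 Vehicle-treated cultures provide the reference for the growth inhibition reported for compound-exposed, repair-deficient yeast.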

[2] = NCI Yeast Anticancer Drug Screen. Data for the mec2-1 strain (AID 157); settings: S. cerevisiae mec2-1 strain, at 50.0 µM, stronger effect = higher value
Summary of the method: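 Strain: mec2-1 (DNA repair/cell cycle alteration). Compound exposure, then growth measured; inhibition expressed relative to vehicle.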

[3] = NCI Yeast Anticancer Drug Screen. Data for the sgs1 mgt1 strain (AID 161);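 note: 0% = growth of cultures given vehicle only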; settings: S. cerevisiae sgs1 mgt1 strain, at 50.0 µM, stronger effect = higher value
Summary of the method: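 Test agents were incubated with a DNA-repair-mutant yeast strain. Growth was then read and compared against vehicle-treated controls.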

[4] = NCI Yeast Anticancer Drug Screen. Data for the cln2 rad14 strain (AID 165);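 note: 0% = growth equal to vehicle treated cultures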; settings: S. cerevisiae cln2 rad14 strain, at 50.0 µM, stronger effect = higher value
Summary of the method: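 Compounds are applied to the cln2 rad14 yeast strain, and growth is then compared with that of vehicle-treated cultures to give inhibition.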

[5] = NCI Yeast Anticancer Drug Screen. Data for the bub3 strain (AID 167); settings: S. cerevisiae bub3 mutant strain, at 50.0 µM, stronger effect = higher value
Summary of the method: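 Mutant yeast screening strain plus compound; vehicle-treated cultures serve as the 0% inhibition reference.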

[6] = NCI Yeast Anticancer Drug Screen. Data for the mlh1 rad18 strain (AID 175); settings: S. cerevisiae mlh1 rad18 strain growth inhibition; at 50.0 µM; stronger effect = higher value
Summary of the method: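 Read-out is yeast growth inhibition, calculated against vehicle-only controls. The compound was applied to a strain engineered with DNA damage repair alterations.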

Row | SMILES | growth inhibition [1] | growth inhibition [2] | growth inhibition [3] | growth inhibition [4] | growth inhibition [5] | growth inhibition [6]
1 | CC(=O)CCC(CCCC(CCC(C)=O)[N+](=O)[O-])[N+](=O)[O-] (configuration not stated) | -7.3% | 15.3% | 0.9% | -9.4% | 13.9% | 4.15%
2 | CCN(CC)CCNC1=CC(=S)NC(C)(C)C1 | -13.7% | 10.6% | -2.6% | -4.2% | -1.9% | -6.05%
3 | O=S1c2ccc(Cl)cc2CC(SSC2Cc3cc(Cl)ccc3S(=O)c3ccccc32)c2ccccc21 (configuration not stated) | 18.5% | -35.6% | -7.65% | 6.15% | 10.5% | -9%
4 | ONC1=Nc2cc(Cl)ccc2C(=S)N2CSCC12 (configuration not stated) | 1.55% | 18.6% | -0.25% | 0.45% | -9.8% | 18.8%
5 | Cc1ccc(NC(=O)COc2cc(Cl)c(Cl)cc2Cl)cc1[N+](=O)[O-] | -8.55% | -9.1% | -6.6% | 10.2% | 0.1% | 0.4%
6 | COC(=O)C1(C)CCCC2(C)c3cc(OC)ccc3C(=O)C(Cl)C12 (configuration not stated) | 7.8% | 0.15% | 6.45% | -13.8% | 26.4% | 5.7%
7 | C/C=C(\C)C(=O)N1c2ccccc2CC1c1c(C)[nH]c2ccccc12 (configuration not stated) | 29.1% | 3.65% | 21.2% | 19.9% | 23.8% | 11.1%
8 | COc1cccc2c(NCCCCCO[N+](=O)[O-])cc[n+](C)c12 | 25.7% | -24.4% | 9.85% | 8.7% | 16.6% | 29.1%
9 | OC1c2ccccc2-c2ccc(N(Cc3ccccc3)Cc3ccccc3)cc21 (configuration not stated) | 6.95% | 11.4% | 3.75% | 30.8% | -9% | 23.8%
10 | O=C(N=C1SCCS1)Nc1cccc(Cl)c1 | 87% (active) | 5.7% | 44% | 11.3% | 11.4% | 37.2%
11 | NC(=O)CNC(=O)c1ccc(N)cc1 | 16.8% | 7.6% | 11.2% | 15.6% | 1.25% | 18.4%
12 | CCc1ccc2c(c1)/C(=N\NC(N)=O)CCC2 | -11.2% | 13.5% | -12.8% | -7.6% | 9.8% | -9.5%
13 | O=C(c1nc2ccc(Cl)cc2[nH]c1=O)C(O)c1ccco1 (configuration not stated) | -21.4% | 3.2% | -20.2% | -1.4% | -24.7% | -13.2%
14 | CC(C)=NNc1snnc1C(N)=O | 13.2% | 26.9% | 13.3% | -2% | -13.2% | 28.4%
15 | Cc1ccc(N=NC(=O)NNc2ccc(C)cc2Br)c(Br)c1 | 19.4% | -8.8% | -3.8% | 15.2% | -6.5% | 14.6%
16 | O=C1[C@@H](c2ccc(Cl)cc2)[C@H]2CC=C[C@H]2N1O | 8.65% | -21.4% | -13.8% | 15.4% | -13.4% | -2.25%
17 | O=c1[nH]cnc2nn(C3OC(CO)C(O)C3O)nc12 (configuration not stated) | 10.7% | 11.5% | 1.5% | 11.2% | -7.2% | 23.6%
18 | NC(=O)CNC(=O)C(CO)NC(=O)OCc1ccccc1 (configuration not stated) | 2.35% | -10% | 10.7% | -6.2% | -11.1% | 0.3%
19 | CCOC(=O)c1noc(Oc2ccc(Cl)cc2Cl)n1 | -13.9% | 0.15% | -10.8% | -4.35% | -9.3% | 15.1%
20 | O=C1c2cccc3c([N+](=O)[O-])ccc(c23)C(=O)N1CCc1ccccn1 | 24.9% | 19.2% | 45.5% | 1.95% | 17.9% | 26.6%
21 | CC(=O)NC1(C#N)c2ccccc2-c2ccccc21 | 18.6% | 4.2% | 18.9% | 9.3% | 5.25% | 4.55%

Row | SMILES | growth inhibition [1] | growth inhibition [2] | growth inhibition [3] | growth inhibition [4] | growth inhibition [5] | growth inhibition [6]
22 | CN(C)C(=O)C1OC1(C)c1ccccc1 (configuration not stated) | -7.75% | -5.25% | -3.35% | -20.9% | -1.3% | -7.95%
23 | O=c1[nH]c2nc(Cl)nc(Cl)c2[nH]1 | 28.4% | 5.55% | 11.4% | 12.1% | 8.3% | 45%
24 | CCOC(=O)C1S(=O)(=O)OCCOS1(=O)=O | -19.2% | -26.6% | -7.45% | 0.75% | -14.8% | -27.8%
25 | C[C@H](CCc1nc(C#N)c(N)o1)[C@H]1CC[C@H]2[C@@H]3CCC4C[C@@H](O)CC[C@]4(C)[C@H]3C[C@@H](O)[C@]12C (some centres not stated) | 87% (active) | 91.6% (active) | 86% (active) | 87.7% (active) | 84% (active) | 46%
26 | COc1ccc(CC2COC(=O)C2Cc2ccc(OC)c(OC)c2)cc1OC (configuration not stated) | 6.35% | 5.95% | -17.6% | -11.6% | 8.1% | 12.8%
27 | CCCCCCC1(/C=C/c2ccc(Cl)cc2Cl)OCCCO1 | 3.3% | 9.1% | -5.45% | -2.75% | 11.8% | 3.65%
28 | N=c1ccc2nc(N)nn(O)c-2c1 | -1.2% | 12.1% | 2.9% | -3.4% | -37.3% | -44%
29 | N#CCc1nc(-c2cc3ccccc3oc2=O)cs1 | 31.4% | 16.3% | -12.4% | 3.7% | 0.75% | -57%
30 | CN(C)CN1CSC(=S)N(CN(C)C)C1 | 20.2% | 37% | 6% | -10.7% | -5% | 26.4%
31 | CCCC(=O)Nc1cc(/C=C/C(=O)N2C[C@H]3C[C@@]34C2=CC(=O)c2[nH]cc(C)c24)n(C)c1 | 80.2% (active) | 89.3% (active) | 83.7% (active) | 81.2% (active) | 58% | 84.2% (active)
32 | COc1cccc(NC(=O)CC(=O)Nc2cccc(OC)c2)c1 | -5.05% | 3.6% | -8.4% | -32.1% | 10.1% | -18.7%
33 | CCC1CN2N=Cc3ccccc3C2=N1 (configuration not stated) | -13.7% | 5.35% | -5% | -43.5% | -22.7% | -15.8%
34 | NC(=O)Cc1c[nH]c2ccc(Br)cc12 | -24.1% | -53.8% | -8.4% | 11.4% | -20.7% | -13.2%
35 | Nc1nc2c(ncn2C2OCC(O)C(O)C2O)c(=O)[nH]1 (configuration not stated) | 15.6% | -9.7% | -13.8% | -6.15% | 0.75% | -2.3%
36 | CC(=O)N(C(C)=O)n1c(-c2ccccc2)n[nH]c1=O | -7.55% | -17.9% | -14.3% | 13.1% | -10.1% | 2.45%
37 | CCOC(CCC#N)c1ccc(C)cc1 (configuration not stated) | 10.2% | 5.65% | 34.1% | 25.2% | 0.8% | 22.3%
38 | Cc1ccc(N2C(=O)ON(c3ccccc3)C2c2ccccc2)cc1 (configuration not stated) | 3.6% | -5.8% | -4.45% | 5.9% | 12.4% | -15.9%
39 | CC(=O)OCCOC1c2ccccc2-c2ccccc21 | 7.1% | -2.75% | 18.2% | 18.6% | 25.3% | 13.8%
40 | CCCC(=O)OCC1OC(n2cc(F)c(=O)[nH]c2=O)C(F)C1OC(=O)CCC (configuration not stated) | -1.45% | 15.1% | -5.8% | -13.9% | -2.6% | -7.25%
41 | Cc1cc(=O)n2c3c(cccc13)CCC2 | 26.3% | -1.5% | -3.15% | 7.15% | 3.9% | 11.9%
42 | OCC1COc2ccc(Cl)cc2O1 (configuration not stated) (tested in a mixture with another compound) | -10.3% | -7.3% | 2.65% | 16.8% | 6.85% | 4.8%
